± gives the standard deviation.
Key:
Settings in all cases: modulator concentration 10 µM
[1] = tested on: RAW-Dual (murine macrophage reporter line); test: NF-kB reporter (SEAP) activity fold change vs agonist alone; higher = enhanced NF-kB activity
Summary of the method: (§1)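 RAW-Dual murine macrophage reporter cells were plated at 50 000 per well in 384-well plates, pin-transferred compound to 10 μM final, and pre-incubated for 1 hour at 37 °C before a PRR agonist was added and the cells incubated overnight. NF-κB activity was read from supernatant SEAP with QUANTI-Blue at 620 nm absorbance, and IRF activity from Lucia luciferase with QUANTI-Luc by luminescence. Each signal was expressed as fold change by dividing by the mean agonist-only control on the same plate. Two replicate plates were averaged, with errors obtained by propagation.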

[2] = tested on: RAW-Dual (murine macrophage reporter line); test: IRF reporter (Lucia luciferase) activity fold change vs agonist alone; higher = enhanced IRF activity
Summary of the method: as §1

[3] = tested on: RAW-Dual (murine macrophage reporter line); test: viability score (confluency relative to resting cells, overnight) (fraction); higher = more viable, active = viable (0.7 or more)
Summary of the method: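 Compound was added at a final 10 μM to RAW-Dual macrophages in 384-well plates and left overnight. Confluency was imaged with IncuCyte, and two masks were generated in IncuCyte software over all imaged wells. Each viability score is confluency relative to resting cells, and a compound met the cutoff only when both masks were above 70% of resting cells.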

[4] = agonist: CpG ODN 1826 0.5 ug/mL

| SMILES | NF-kB reporter [1, 4] | NF-kB reporter ([1]; agonist: LPS 0.1 ug/mL) | NF-kB reporter ([1]; agonist: MPLA […]) | IRF reporter ([2]; agonist: 3'3'-cGAMP 10 ug/mL) | IRF reporter ([2]; agonist: LPS 0.1 ug/mL) | IRF reporter ([2]; agonist: MPLA […]) | viability score [3] |
| --- | --- | --- | --- | --- | --- | --- | --- |
| Cc1nc[nH]c1CN1CCc2c(c3ccccc3n2C)C1=O.Cl | 1.13 ± 0.28 | 1.08 ± 0.12 | 0.903 ± 0.08 | 0.903 ± 0.041 | 1.31 ± 0.2 | 1.12 ± 0.11 | 1 (active) |
| CCOc1cccc2sc(N(CCCN(C)C)C(=O)c3ccc(Cl)s3)nc12.Cl | 0.938 ± 0.042 | 1.06 ± 0.19 | 0.898 ± 0.12 | 0.747 ± 0.093 | 0.989 ± 0.26 | 0.954 ± 0.38 | 0.917 (active) |
| CC(C)(C)NCC(O)COc1cccc2c1C[C@H](O)[C@H](O)C2 (some centres undefined) | 1.03 ± 0.091 | 0.97 ± 0.051 | 0.971 ± 0.034 | 0.892 ± 0.05 | 0.976 ± 0.032 | 0.961 ± 0.11 | 0.981 (active) |
| CCC(C(=O)N1CCC2(CC1)CC2(F)F)c1ccccc1 (centres undefined) | 1.08 ± 0.069 | 1.08 ± 0.098 | 1.62 ± 0.45 | 1.06 ± 0.048 | 1.19 ± 0.24 | 1.36 ± 0.33 | 0.911 (active) |
| CC(=O)OCC(=O)NCCCOc1cccc(CN2CCCCC2)c1.Cl | 1.14 ± 0.19 | 1.21 ± 0.23 | 0.924 ± 0.056 | 0.951 ± 0.039 | 1.42 ± 0.13 | 1.11 ± 0.1 | 0.99 (active) |
| Cc1[nH]c(=O)c(C#N)cc1-c1ccncc1 | 1.34 ± 0.19 | 1.26 ± 0.28 | 2.34 ± 1.3 | 0.895 ± 0.027 | 1.31 ± 0.15 | 1.34 ± 0.2 | 0.99 (active) |
| CC(=O)NC(CS)C(=O)O (centres undefined) | 0.957 ± 0.074 | 0.934 ± 0.068 | 0.96 ± 0.09 | 0.946 ± 0.035 | 1.08 ± 0.18 | 1.08 ± 0.18 | 1.03 (active) |
| Cc1cc(O)c(C(C)C)cc1NC(=O)c1cc(C(C)(C)C)oc1C | 1.22 ± 0.12 | 0.884 ± 0.083 | 1.76 ± 0.13 | 0.562 ± 0.025 | 0.998 ± 0.048 | 2.71 ± 0.29 | 0.797 (active) |
| CC12CCC3c4ccc(O)cc4CCC3C1CC(O)C2O (centres undefined) | 1.17 ± 0.28 | 1.28 ± 0.075 | 1.24 ± 0.093 | 0.596 ± 0.022 | 1.39 ± 0.16 | 1.44 ± 0.14 | 0.97 (active) |
| CNC(C)CCC=C(C)C.CNC(C)CCC=C(C)C (centres undefined) [Prestw-1023] | 1.07 ± 0.082 | 0.976 ± 0.12 | 1.01 ± 0.16 | 1 ± 0.047 | 1.17 ± 0.16 | 1.23 ± 0.28 | 1.04 (active) |
| COC(CNC(=O)c1cc2ccccc2[nH]1)c1ccc(Cl)s1 (centres undefined) | 0.989 ± 0.23 | 1.06 ± 0.081 | 1.12 ± 0.11 | 0.917 ± 0.045 | 1.26 ± 0.14 | 1.48 ± 0.19 | 0.882 (active) |
| CC(=O)Oc1ccc2occ(C(=O)c3cccs3)c2c1 | 0.844 ± 0.099 | 0.964 ± 0.13 | 1.19 ± 0.14 | 0.836 ± 0.039 | 1.17 ± 0.074 | 1.26 ± 0.18 | 1.02 (active) |
| Cc1cc(OCC(=O)NN=Cc2ccc(O)c([N+](=O)[O-])c2)ccc1Cl | 1.03 ± 0.29 | 1.04 ± 0.092 | 1.02 ± 0.093 | 1 ± 0.041 | 1.08 ± 0.2 | 1.13 ± 0.13 | 0.998 (active) |
| CC1CC(OC(=O)C(O)c2ccccc2)CC(C)(C)C1 (centres undefined) | 0.872 ± 0.037 | 1.02 ± 0.11 | 1.11 ± 0.18 | 1 ± 0.051 | 1.25 ± 0.25 | 1.48 ± 0.5 | 1.01 (active) |
| Cc1ccc(C2(c3ccc(C)cc3)CC2C(=O)Nc2ccncc2)cc1 (centres undefined) | 0.811 ± 0.095 | 0.865 ± 0.076 | 0.908 ± 0.033 | 0.764 ± 0.045 | 1.04 ± 0.09 | 1.02 ± 0.074 | 1 (active) |
| NCC(=O)O | 0.965 ± 0.073 | 0.999 ± 0.064 | 0.96 ± 0.021 | 0.912 ± 0.068 | 1.02 ± 0.12 | 1.23 ± 0.21 | 1 (active) |
| Br.Cc1nc(C)c(-c2csc(Nc3cccc(C(=O)O)c3)n2)s1 | 0.754 ± 0.067 | 0.883 ± 0.082 | 1.08 ± 0.11 | 0.882 ± 0.048 | 1.36 ± 0.087 | 1.56 ± 0.13 | 1 (active) |
| CCN(CC)CCN1C(=O)C(O)=C(C(=O)c2ccc(Br)cc2)C1c1ccccc1F (centres undefined) | 0.741 ± 0.061 | 0.884 ± 0.1 | 0.985 ± 0.1 | 0.94 ± 0.045 | 1.14 ± 0.08 | 1.2 ± 0.15 | 1.01 (active) |
| Nc1ccn([C@H]2CC[C@@H](CO)O2)c(=O)n1 | 1.05 ± 0.13 | 1.1 ± 0.081 | 1.02 ± 0.09 | 1.03 ± 0.088 | 0.976 ± 0.06 | 1.02 ± 0.081 | 0.995 (active) |
| O=c1ccc2ccc(OCCCCN3CCN(c4cccc5sccc45)CC3)cc2[nH]1 | 0.31 ± 0.016 | 0.917 ± 0.073 | 1.16 ± 0.14 | 1.05 ± 0.096 | 1.35 ± 0.25 | 1.15 ± 0.34 | 0.27 (inactive) |
| Cc1cc(OCCCOc2cccc3cccnc23)ccc1Cl | 0.752 ± 0.06 | 1.02 ± 0.058 | 0.864 ± 0.052 | 0.998 ± 0.025 | 1.14 ± 0.18 | 1.03 ± 0.27 | 1 (active) |
| CCCCCN(CCCCC)C(=O)C(CCC(=O)[O-])NC(=O)c1ccc(Cl)c(Cl)c1 (centres undefined) [Prestw-915] | 1.02 ± 0.064 | 0.954 ± 0.096 | 0.901 ± 0.064 | 1.1 ± 0.073 | 1.55 ± 0.17 | 1.29 ± 0.14 | 0.832 (active) |
| CCOc1ccc(-c2nc3c(c(C)nn3-c3ccccc3)c3cc(OC)c(OC)cc23)cc1 | 0.812 ± 0.063 | 0.934 ± 0.089 | 1.05 ± 0.095 | 0.948 ± 0.043 | 1.29 ± 0.075 | 1.48 ± 0.14 | 1 (active) |
| CSc1nc(C(C)(C)C)cc(C(F)(F)F)c1C#N | 0.738 ± 0.061 | 0.955 ± 0.15 | 1.12 ± 0.049 | 0.998 ± 0.05 | 0.855 ± 0.12 | 0.923 ± 0.26 | 0.996 (active) |
| CCC(C)(C)C(=O)Nc1ccc(C(C)=O)cc1 | 0.962 ± 0.076 | 1.03 ± 0.068 | 0.953 ± 0.045 | 0.909 ± 0.13 | 1.02 ± 0.14 | 1.11 ± 0.22 | 1 (active) |
| O=S(=O)(C=Cc1ccccc1)NCc1ccccc1 | 0.933 ± 0.15 | 1.03 ± 0.083 | 0.953 ± 0.085 | 1.03 ± 0.028 | 1.28 ± 0.13 | 1.61 ± 0.37 | 0.97 (active) |
| CCOC(=O)C1=C(C)NC(C)=C(C(=O)OC)C1c1cccc([N+](=O)[O-])c1 (centres undefined) | 0.706 ± 0.055 | 0.763 ± 0.088 | 0.859 ± 0.076 | 1.02 ± 0.049 | 1.44 ± 0.098 | 1.37 ± 0.11 | 0.985 (active) |
